Among the data in PubChem BioAssay (EPA / NIEHS) are outcome and AC50 values, retold here.

The structures appear in SMILES notation. Inconclusive results are not listed. Activity calls are given as the source filed them. Rule for the calls, unless noted: active = hit-call score of the fitted dose curve at least 0.9, where 1 is the maximum; inactive = score below 0.9.

Assay [1] can be described thus: ACEA_ER_80hr: ACEA Biosciences xCELLigence Real-Time Cell Analysis on Estrogen Receptor Agonism for Proliferation (AID 2282667; active = hit-call score of the fitted dose curve at least 0.9, where 1 is the maximum). The conditions noted are these: T47D proliferation, impedance (xCELLigence), 80 h. In a few lines:
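Cell-growth kinetics were measured by impedance in T47D cells treated continuously with compound (top 100 uM final, 1:4 steps, 8 points). Activity at 80 h was scored as signal gain over the DMSO baseline.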

The nature of assay [2]: APR_HepG2_CellCycleArrest_24hr: Apredica 24-hour HepG2 Assay for Cell Cycle Arrest (AID 2282905).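 Note: cell cycle arrest scored as ratio of 2N to 4N nuclear DNA content.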 The conditions noted are these: imaging, actives raise or lower the signal. In a few lines: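 HepG2 cells were exposed to compounds at 0.39–200 uM (ten concentrations, duplicate) in 0.5% v/v DMSO for 24 hr. After formaldehyde fixation and Triton permeabilization, Hoechst 33342-stained nuclei were imaged at 20x; DNA content was quantified, with bidirectional fitting against DMSO.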

Assay [3] can be described thus: APR_HepG2_CellLoss_24hr: Apredica 24-hour HepG2 Assay for Cell Loss (AID 2282908).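 For AC50: fit in both directions so a hit may be cell loss or gain.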 The conditions noted are these: high-content imaging. The procedure, abridged: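 Compounds were tested at 0.39–200 uM in duplicate with 0.5% v/v DMSO final. Cells were then fixed in 3.7% formaldehyde, Hoechst 33342 nuclei were imaged at 20x by HCS, and cell number was fitted bidirectionally against DMSO.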

Assay [4] in a line: APR_HepG2_MitoMembPot_24hr: Apredica 24-hour HepG2 Assay for Mitochondrial Membrane Potential (AID 2282911). Conditions: imaging, actives raise or lower the signal. The procedure, abridged: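 Human hepatoma HepG2 cultures received ten compound concentrations up to 200 uM for 24 hr. Membrane-potential dye signal, captured by automated fluorescence microscopy, was scored for gain or loss against DMSO controls.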

Assay [5] is described as follows: APR_HepG2_MitoMass_24hr: Apredica 24-hour HepG2 Assay for Mitochondrial Mass (AID 2282912). Conditions: high-content imaging, actives raise or lower the signal. The procedure, abridged: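 Human HepG2 liver cells were exposed for 24 hr to compounds at 0.39–200 uM (duplicates, 0.5% v/v DMSO final). They were stained live with 250 nM MitoTracker Red CMXRos for 30 min, fixed in 3.7% formaldehyde, and imaged by HCS fluorescence; signals were fitted bidirectionally against DMSO.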

Assay [6] is described as follows: APR_HepG2_p53Act_24hr: Apredica 24-hour HepG2 Assay for p53 Activation (AID 2282913).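 Note: p53 protein immunofluorescence averaged per cell in HepG2 with Hoechst nuclei.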 The conditions noted are these: high-content imaging, actives raise or lower the signal. The procedure, abridged: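 Automated fluorescence imaging quantifies p53 immunostaining in HepG2 cells after a 24 hr exposure (0.39–200 uM, duplicate, 0.5% DMSO). Nuclei are located by Hoechst 33342 staining.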

A short description of assay [7]: APR_HepG2_CellCycleArrest_72hr: Apredica 72-hour HepG2 Assay for Cell Cycle Arrest (AID 2282914). The conditions noted are these: high-content imaging, actives raise or lower the signal. In a few lines:
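Cell cycle arrest in HepG2 was scored from nuclear DNA content after 72 hr compound treatment (0.39–200 uM). Activity, either gain or loss, was fitted against the DMSO baseline.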

Assay [8] in a line: APR_HepG2_CellLoss_72hr: Apredica 72-hour HepG2 Assay for Cell Loss (AID 2282915). Conditions: high-content imaging. In a few lines: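 Cell number comes from Hoechst 33342-labelled nuclei, imaged at 20x after 3.7% formaldehyde fixation. Dosing was 0.39–200 uM, ten concentrations in duplicate, 0.5% DMSO final, for 72 h. Bidirectional fit relative to DMSO baseline.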
Assay [9] is described as follows: APR_HepG2_MicrotubuleCSK_24hr: Apredica 24-hour HepG2 Assay for Microtubule CSK Stabilty (AID 2282909). Conditions: HepG2 microtubule cytoskeleton imaging, actives raise or lower the signal. The procedure, abridged:
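HepG2 cells exposed 24 h to compounds at 0.39–200 uM (duplicate, 0.5% v/v DMSO final), then fixed, permeabilized and immunostained for alpha-tubulin with Hoechst 33342. Cytoskeleton imaged at 20x; bidirectional fit versus DMSO baseline.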

The nature of assay [10]: APR_HepG2_CellCycleArrest_1hr: Apredica 1-hour HepG2 Assay for Cell Cycle Arrest (AID 2282666). The conditions noted are these: high-content imaging, actives raise or lower the signal. The procedure, abridged: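 HepG2 cells exposed for 1 h to 0.39–200 uM compound (0.5% DMSO). Fixed, Hoechst-stained nuclei imaged by ArrayScan; DNA content quantified by Cell Cycle analysis; bidirectional fit against DMSO.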

Assay [11] can be described thus: APR_HepG2_CellLoss_1hr: Apredica 1-hour HepG2 Assay for Cell Loss (AID 2282668).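 Note: curves fitted both ways against DMSO so gain or loss of cells counts.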 Conditions: high-content imaging. The procedure, abridged: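 HepG2 cells were treated for 1 h with compound at 0.39–200 uM, in duplicate, in 0.5% DMSO. After formaldehyde fixation, Hoechst 33342-stained nuclei were imaged on an ArrayScan to count cells. Data were fitted bidirectionally versus DMSO.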

Assay [12] is described as follows: APR_HepG2_MicrotubuleCSK_1hr: Apredica 1-hour HepG2 Assay for Microtubule CSK Stabilty (AID 2282669). Conditions: HepG2 microtubule cytoskeleton imaging, actives raise or lower the signal. The procedure, abridged: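 HepG2 cells exposed 1 h to 0.39–200 uM compound (0.5% DMSO, duplicates), then formaldehyde-fixed, permeabilized and immunostained for alpha-tubulin with Hoechst nuclei. Imaged by ArrayScan high-content analysis; bidirectional fit versus DMSO.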

Assay [13] in a line: APR_HepG2_NuclearSize_1hr: Apredica 1-hour HepG2 Assay for Nuclear Size (AID 2282670). Conditions: high-content imaging, actives raise or lower the signal. The procedure, abridged:
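HepG2 cells dosed 1 hr with 0.39–200 uM compound (0.5% DMSO), formaldehyde-fixed, Hoechst 33342-stained and imaged at 20x; nuclear diameter from nuclear stain, fitted bidirectionally against DMSO.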

A short description of assay [14]: APR_HepG2_MitoticArrest_1hr: Apredica 1-hour HepG2 Assay for Mitotic Arrest (AID 2282672). Conditions: high-content imaging, actives raise or lower the signal. The procedure, abridged:
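HepG2 cells exposed 1 hr to compounds at 0.39–200 uM (0.5% v/v DMSO final), then fixed in 3.7% formaldehyde and immunostained for phospho-histone H3 with Hoechst 33342. Mitotic arrest scored by automated fluorescence imaging, fitted bidirectionally versus DMSO.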

Assay [15] in a line: APR_HepG2_P-H2AX_1hr: Apredica 1-hour HepG2 Assay for H2AX Phosphorylation (AID 2282673). The conditions noted are these: high-content imaging, actives raise or lower the signal. In a few lines:
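HepG2 dosed 1 hr at 0.39-200 uM (0.5% DMSO final), duplicate. Fixed in 3.7% formaldehyde, Triton permeabilized, immunostained for phospho-histone H2A.x (1:200) with Hoechst 33342; ArrayScan 20x imaging, bidirectional fit vs DMSO.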

Assay [16] in a line: APR_HepG2_MitoMass_1hr: Apredica 1-hour HepG2 Assay for Mitochondrial Mass (AID 2282674). Conditions: high-content imaging, actives raise or lower the signal. The procedure, abridged:
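HepG2 cells dosed 1 hr with 0.39-200 uM compound (0.5% DMSO), duplicate wells. Mitochondria stained with 250 nM MitoTracker Red CMXRos for 30 min before formaldehyde fixation, imaged at 20x by ArrayScan; bidirectional fit versus DMSO.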

Assay [17] is described as follows: APR_HepG2_MitoMembPot_1hr: Apredica 1-hour HepG2 Assay for Mitochondrial Membrane Potential (AID 2282675). Conditions: imaging, actives raise or lower the signal. The procedure, abridged: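 HepG2 cells dosed 1 hour with 0.39–200 uM compound in duplicate, 0.5% DMSO final. MitoTracker Red CMXRos (250 nM, 30 min) loaded before formaldehyde fixation; fluorescence quantified by high-content imaging, bidirectional fitting versus DMSO.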

Assay [18] can be described thus: APR_HepG2_StressKinase_1hr: Apredica 1-hour HepG2 Assay for Stress Kinase (AID 2282906). Conditions: HepG2 stress kinase (phospho-c-Jun) imaging, actives raise or lower the signal. The procedure, abridged: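 HepG2 cells dosed 0.39-200 uM (0.5% DMSO) for 1 h, then formaldehyde-fixed. Stress kinase read by phospho-c-Jun immunofluorescence using high-content imaging; bidirectional fit vs DMSO.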

Assay [19] in a line: APR_HepG2_MitoticArrest_24hr: Apredica 24-hour HepG2 Assay for Mitotic Arrest (AID 2282910). The conditions noted are these: high-content imaging, actives raise or lower the signal. The procedure, abridged:
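Compounds are dosed onto HepG2 cells across ten concentrations up to 200 uM for 24 hr. Cells are then fixed in 3.7% formaldehyde, permeabilised, and labelled for phospho-histone H3 and nuclei; images are scored by cell cycle analysis and fitted bidirectionally relative to DMSO.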

Assay [20] in a line: APR_HepG2_NuclearSize_24hr: Apredica 24-hour HepG2 Assay for Nuclear Size (AID 2282907). Conditions: high-content imaging, actives raise or lower the signal. In a few lines:
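HepG2 human liver cells were exposed for 24 hr to compounds at 0.39–200 uM (ten concentrations, duplicate) in 0.5% v/v DMSO. They were then formaldehyde-fixed, Triton-permeabilized and Hoechst 33342-stained, and nuclear diameter was imaged at 20x. Bidirectional fits were made against DMSO.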

For orientation: AC50 means the midpoint of the concentration-response curve, whichever way the signal moves.

Consider `C=CC(N)=O`, for which the compound was called inactive in [1], in assay [2], in assay [3], in assay [4], in assay [5] and in assay [6]. Further, the outcome in assay [7] and in assay [8] was inactive.
As for `ClC1=C(Cl)[C@]2(Cl)[C@@H]3[C@@H]4C[C@@H]([C@H]5O[C@@H]45)[C@@H]3[C@@]1(Cl)C2(Cl)Cl`, the AC50 in [1] was 10.8 µM (active); in [3], 31.6 µM (active); in [7], 39.2 µM (active); in [8], 34.4 µM (active). In addition, the result in assay [2], in [9], in assay [4], in assay [5] and in assay [6] was inactive.
As to `CCNc1nc(NC(C)C)nc(SC)n1`, the compound was classed as inactive in assay [10], in assay [11], in assay [12], in assay [13], in assay [14] and in assay [15]. The compound was called inactive in assay [16], in assay [17], in assay [2], in assay [18], in [3] and in assay [9]. Also, the call in assay [19], in assay [4], in [5], in [7] and in assay [8] was inactive.
For the compound `CC1=C2C[C@H]3[C@@H](CC=C4C[C@@H](O)CC[C@@]43C)[C@@H]2CC[C@]12O[C@@H]1C[C@H](C)CN[C@H]1[C@H]2C`, the compound was classed as inactive in assay [1], in assay [2], in assay [20], in assay [4], in assay [6] and in assay [7]. For the same compound, the AC50 in assay [3] is 20.2 µM (active); in [19] it was 23.8 µM (active); in assay [5], 35.4 µM (active); in assay [8], 25.3 µM (active).
On to `CCOP(=S)(OCC)SCSC(C)(C)C`, for which the outcome in assay [1], in assay [2], in assay [3], in [9], in [19] and in assay [5] was inactive. Moreover, the call in [6], in assay [7] and in [8] was inactive. The AC50 in assay [4] is 49.4 nM (active).
On to `N#Cc1ccc(N(CC(N)=O)CC(F)(F)F)cc1C(F)(F)F`, for which the call in assay [2], in assay [20], in assay [3], in assay [9], in [19] and in assay [4] was inactive. Also, the compound was called inactive in assay [5], in [6], in assay [7] and in assay [8].
On to `CC#Cc1cc(C)nc(Nc2ccccc2)n1`, for which the outcome in [1], in assay [2], in [3], in [9], in assay [19] and in [4] was inactive. Also, the result in assay [5] and in assay [6] was inactive. Besides, the AC50 was 96.1 µM (active) in assay [7] and 69.8 µM (active) in assay [8].
